# Screening results as filed in PubChem BioAssay.
# HCT116 bCat-KO: primary screen for growth suppressors in beta-catenin knockout HCT116 cells (colon tumor, human) | actives 1.5% (n = 140,000) | viability, % at 10 µM | HCT116 beta-catenin knockout viability, CellTiter-Glo, 60 h; active compounds read low;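 active = viability at or under a set limit, the compound median less 4 SD, cut at about 6% in these data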
# PTEN del growth: growth suppression of PTEN-null HCT116, primary screen, cell-based, CellTiter-Glo; HCT116 PTEN-null viability, 60 h; active compounds read low; viability, % at 10 µM; actives 1.2% (n = 140,000);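 active = viability at or below a set limit, 4 SD under the median of all tested compounds, cut at about 3.7% in these data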;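 note: PTEN knockout HCT116 line with beta catenin targeted HCT116 as companion control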
# hDAT+cocaine: changed hDAT dopamine uptake under cocaine IC80, either direction, primary screen, cocaine antagonist project, cell-based, LLC-PK1 hDAT, [14C]-dopamine uptake, MLSMR | actives 1.3% (n = 110,000) | Sodium-dependent dopamine transporter (Homo sapiens), Q01959 | B-score at 10 µM | LLC-PK1 hDAT cells, [14C]-dopamine uptake with cocaine IC80; actives deviate in either direction;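 active = Z score or B-score, a plate-position-corrected score, falls beyond the plate's 99.7% confidence bounds, in either direction; inactive = both scores lie inside the 99.7% bounds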
# Target sequence (Q01959 whole entry, looked up): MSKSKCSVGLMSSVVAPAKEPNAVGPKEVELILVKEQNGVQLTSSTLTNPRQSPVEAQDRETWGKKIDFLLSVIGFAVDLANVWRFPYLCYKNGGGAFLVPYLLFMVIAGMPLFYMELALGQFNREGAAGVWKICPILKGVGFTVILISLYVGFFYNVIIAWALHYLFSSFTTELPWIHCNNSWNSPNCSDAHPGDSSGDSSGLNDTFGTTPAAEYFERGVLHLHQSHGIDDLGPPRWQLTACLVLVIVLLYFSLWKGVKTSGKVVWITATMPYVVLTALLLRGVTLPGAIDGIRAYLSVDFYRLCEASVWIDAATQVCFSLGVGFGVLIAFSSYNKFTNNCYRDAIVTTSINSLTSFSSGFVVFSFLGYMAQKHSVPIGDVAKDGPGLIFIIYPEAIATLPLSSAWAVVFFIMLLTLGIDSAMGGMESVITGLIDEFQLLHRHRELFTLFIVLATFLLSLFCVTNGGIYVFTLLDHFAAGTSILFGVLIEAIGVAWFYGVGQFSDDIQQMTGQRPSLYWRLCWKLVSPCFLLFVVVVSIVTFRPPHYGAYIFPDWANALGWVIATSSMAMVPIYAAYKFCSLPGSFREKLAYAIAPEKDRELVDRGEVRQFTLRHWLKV
# WT yeast gro inh: growth inhibition of WT strain, primary screen, mitochondrial fusion inhibitor project, WT and mutant strains, chemical genetic; mitochondrial fusion phenotypic screen; inhibition, % at 10 µM; actives 2.1% (n = 190,000); in the data active = inhibition above about 58%; tested in S. cerevisiae
# Hits are given with their value; 0 = inactive; - = no result given. In the library only some 3.6% were active in any assay of this set; here they are far more common.
SMILES,HCT116 bCat-KO,PTEN del growth,hDAT+cocaine,WT yeast gro inh
O=C(NCCc1ccccc1)[C@@H]1CC=C[C@@H]2CCN(Cc3ccc(Cl)c(Cl)c3)C(=O)[C@@H]21,-,-,3.2,-
Cc1cc(C(=O)COC(=O)c2ccc(CO)cc2)c(C)n1CC1COc2ccccc2O1 (centres undefined),0,0,-,0
S=C(Nc1ccc(Oc2ccccc2)cc1)NC1CCCC1,0,0,-,61.9
CC(C)(C)C1CCc2c(sc(NC(=O)c3cccs3)c2C(=O)N2CCCCC2)C1 (centres undefined),0,0,0,61.7
COc1cc2[nH]c(=O)n(CCC(=O)N3CCC(N4CCCCC4)CC3)c(=O)c2cc1OC,0,0,0,71
COc1ccc(C(C)(C)C)cc1NC(=O)c1ccoc1C,0,0,0,65.0
CCc1sc(C(=O)Nc2cc(Cl)ccc2N2CCCCC2)cc1C,0,0,0,0
Cc1[nH]c2ccccc2c1C(=O)COC(=O)c1ccc([N+](=O)[O-])s1,-,-,-,98
CN1CC(c2ccccc2Cl)C2(COc3ccccc3C2=O)C12C(=O)Nc1ccccc12 (centres undefined),0,0,0,59
C/C(N)=C(/C#N)C(=O)COC(=O)c1ccc(C)c(S(=O)(=O)N2CCCCC2)c1,0,0,0,0
COCCOC(=O)c1c(C)nc(SCC(=O)Nc2ccc(C)cc2)c(C#N)c1-c1ccco1,0,0,0,0
O=C1C(Cl)=C(Nc2ccccc2)C(=O)c2ccccc21,1.1,1.0,-,0
CCC(C)n1c(=S)[nH]c2c(sc3ccc([N+](=O)[O-])cc32)c1=O (centres undefined),0,0,-,68.1
COc1cccc2c1C(=O)c1c(O)c3c(c(O)c1C2=O)C[C@@](O)(C(=O)CO)C[C@@H]3O[C@H]1C[C@H](N)[C@@H](O)[C@H](C)O1,-,-,0,-
N=c1n(Cc2ccccc2)c2ccccc2n1CC(O)COc1ccc(Cl)cc1Cl (centres undefined),-,-,-,93.8
CCSc1ccc2cc(OC)ccc2[n+]1CC,-,-,-,62
NS(=O)(=O)c1ccc(N2N=C(c3ccccc3)CC2c2ccccc2)cc1 (centres undefined),0,0,-,71.9
CCN(CC(=O)Nc1c(C(=O)OC)[nH]c2ccc(Cl)cc12)c1ccc2c(c1)OCO2,0,0,0,68
COc1ccc(C2C3=C(Nc4ncnn42)c2ccccc2CCC3)cc1 (centres undefined),0,0,0,0
COc1ccc2nc(NC(=O)C3CCN(S(=O)(=O)c4cnc[nH]4)CC3)sc2c1,0,0,2,0
CC1CC(C)CN(C(=O)c2cccc(S(=O)(=O)Nc3cc(C(F)(F)F)ccc3Cl)c2)C1 (centres undefined),0,0,-,0
CCOC(=O)Cn1nc(C)c(NC(=O)COc2ccc([N+](=O)[O-])c(C)c2)c1C,-,-,-,0
CCOc1ccc(N=C(NN)c2ccc3ccccc3n2)cc1,0,0,-,0
CCCc1nc2sc3c(c2c(=O)n1NC(=O)c1ccco1)CC(C)(C)OC3,0,0,-,0
COc1ccc(NC(=O)COC(=O)Cc2c(F)cccc2Cl)cc1OC,-,-,-,0
SMILES,HCT116 bCat-KO,PTEN del growth,hDAT+cocaine,WT yeast gro inh
OCCNCc1ccc(OCc2ccc(Cl)cc2Cl)cc1,-,-,-,75.4
O=C1SC(SCc2ccccc2Cl)=N/C1=C\c1ccc(C(=O)O)cc1,-,-,-,0
O=C(O)C1CCCCC1C(=O)Nc1ccc(F)cc1F (centres undefined),0,0,0,96.9
CC(=O)Nc1ccc(S(=O)(=O)NCCSCc2ccccc2Cl)cc1,0,0,-,0
COCCn1c(=NC(=O)C(C)(C)C)sc2cc([N+](=O)[O-])ccc21,0,0,-,0
CCCCCCCCOC(=O)c1nc(Cl)c(Cl)c(N)c1Cl,0,0,-,69
COc1ccc(C2=NN(C(=O)c3cccs3)C(c3ccccc3O)C2)cc1 (centres undefined),-,-,-,85
CCc1ccc(-n2c(C)nc3cc(C(=O)NCc4cccnc4)ccc32)cc1,-,-,-,0
c1csc(CNc2nc(-c3cccs3)nc3ccccc23)c1,-,-,-,79.0
CC(C)(C)N1CC(COc2ccccc2)OC1=O (centres undefined),0,0,-8.9,0
CCN(CC)C(=O)Cn1c(=O)n(-c2ccccc2)c(=O)n1CC(=O)N(CC)CC,0,0,-9.6,0
CC(OC(=O)CN(C)S(=O)(=O)c1ccc(Cl)cc1)C(=O)Nc1cccc(Cl)c1 (centres undefined),0,0,0,0
Cn1nc(C(F)(F)F)c2cc(C(=O)Nc3ccc(Cl)cc3)sc21,0,0,0,74.0
COc1ccc(-c2[nH]ncc2CN2C[C@@H]3CCC[C@H]2C3)c(F)c1,-,-,-,0
Cc1ccc(C(=O)/C=C/c2ccc3c(c2)OCO3)o1,0,0,0,0
CN1CCOC(=O)/C1=N/Nc1cc(Cl)ccc1Cl,-,-,-,0
CC(C)OC(=O)C(C)Oc1ccc(C(=O)NCCc2ccccc2)cc1 (centres undefined),0,0,-7.08,0
COCc1cc(=O)[nH]c(Nc2nc(C)c3ccccc3n2)n1,1.7,2.3,0,0
COc1ccccc1NC(=O)c1ccccc1NS(=O)(=O)c1cccs1,-,-,-,0
Cn1c(/C=N/Nc2nc3ccccc3[nH]2)nc2ccccc21,-,-,-,0
COc1ccc(N2C(=O)CSC23C(=O)N2c4c(cccc43)C(C)=CC2(C)C)cc1 (centres undefined),0,0,0,0
Cc1ccc(C(=O)NC(=S)NCC(=O)c2ccccc2)cc1,0,0,0,61
NNC(=O)c1ccc(COc2cccc3ccccc23)cc1,0,0,-,72.6
COc1cccc(/C=N/n2c(N)c(S(=O)(=O)c3cccs3)c3nc4ccccc4nc32)c1OC,2.1,2.8,0,0
CCCCNC(=S)NNC(=O)c1cccnc1,0,0,-8.2,0
SMILES,HCT116 bCat-KO,PTEN del growth,hDAT+cocaine,WT yeast gro inh
O=C(Nc1ccccc1N1CCCCC1)c1ccccc1F,0,0,0,81.5
CCc1ccc(NC(=O)CSc2nc3ccccc3c(=O)n2CCCN2CCC(C)CC2)cc1,-,-,-,79
COc1ccc(C2N(c3ccccc3)CCN2c2ccccc2)cc1O,-,-,-,0
O=C(NCc1nc2ccccc2[nH]1)C1=C[C@H](C2CCCCC2)C[C@H](OCCCCO)O1,-,-,1.9,-
Cc1ccc(C(C)C)c(OCCCNCc2cccnc2)c1,-,-,-,0
S=c1[nH]nc(C2CC2c2ccc(Cl)cc2)n1-c1ccc(Cl)cc1 (centres undefined),0,0,-,76
CC1CCCCC1NC(=S)Nc1ccc(SC(F)F)cc1 (centres undefined),0,0,0,69.0
CC(C)NC(=S)N/N=C/c1cc(Br)ccc1O,0,0,-,0
O=C(Nc1nncs1)c1ccc(S(=O)(=O)c2ccccc2)cc1,0,0,-8.73,0
S=C(NCCc1ccccc1)N/N=C/c1ccccc1Cl,0,0,-,64
COc1ccc(Cl)cc1-c1n[nH]c(=S)n1C1CCCCC1,0,0,0,0
CCOc1ccc(NC(=O)CSc2nnc(-c3ccco3)n2C)cc1,0,0,0,95
O=C(CSc1nc(C2CC2)nc2c1cnn2-c1ccccc1)Nc1c[nH]c(=O)[nH]c1=O,-,-,-,0
